# Data from ChEMBL document CHEMBL3988442, “University of Dundee, Small-Polar-MMV Screening Library” (2021).
# Target: T1, Aspartate--tRNA(Asp/Asn) ligase (Mycobacterium tuberculosis (strain ATCC 25618 / H37Rv)) (UniProt P9WFW3)
# T1 sequence (whole entry): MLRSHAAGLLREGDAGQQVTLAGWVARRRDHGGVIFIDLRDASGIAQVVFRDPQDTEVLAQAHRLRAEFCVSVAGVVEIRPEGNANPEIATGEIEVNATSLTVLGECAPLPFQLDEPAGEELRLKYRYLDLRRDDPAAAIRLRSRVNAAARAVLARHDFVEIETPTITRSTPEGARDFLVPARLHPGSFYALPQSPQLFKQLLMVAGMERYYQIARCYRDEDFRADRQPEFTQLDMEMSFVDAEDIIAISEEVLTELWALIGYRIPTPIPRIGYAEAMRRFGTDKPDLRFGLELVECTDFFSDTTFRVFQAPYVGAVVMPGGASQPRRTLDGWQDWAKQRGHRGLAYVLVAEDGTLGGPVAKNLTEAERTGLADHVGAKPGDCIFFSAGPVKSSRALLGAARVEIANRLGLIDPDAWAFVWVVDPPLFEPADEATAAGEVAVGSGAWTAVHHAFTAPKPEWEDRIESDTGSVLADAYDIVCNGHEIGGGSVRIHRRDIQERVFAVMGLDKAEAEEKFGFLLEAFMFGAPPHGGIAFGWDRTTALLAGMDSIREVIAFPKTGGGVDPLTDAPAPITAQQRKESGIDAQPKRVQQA
# Assay: Assay for Asp RNA synthetase-1 from Mycobacterium tuberculosis
# Assay type: functional
# Set-up: scale not given: in the data most compounds retested in dose-response had high values
# Settings: 30 µM
row,SMILES,Percent Effect [%]
1,CN(Cc1cnn(C)c1)C(=O)NC1CCN(c2ncccn2)CC1,-1.27
2,CCNC(=O)CCc1c(C)nc2cc(O)nn2c1C,4.16
3,CCc1ncc2c(n1)CN(Cc1nc(C)c(C)o1)CC2,0.259
4,CCN(C)c1ncnc2c1CCN(C(=O)N1CCCC1)CC2,9
5,COc1ccc(CC(=O)N(C)Cc2nnc3ccccn23)cc1,2.36
6,COc1cccc(COCC(O)CN2CC(n3cccn3)C2)c1 (stereo unspecified),-2.41
7,Cc1nc(C)n(C2CCCN(C(=O)c3sccc3C3CC3)C2)n1 (stereo unspecified),-3.11
8,COc1ccc(CCN2CCCC(Cn3nc(C)nc3C)C2)cc1 (stereo unspecified),-3.48
9,O=C(NCC1CC1)[C@@H]1CCO[C@@H]2CCN(Cc3ccco3)C[C@H]21,7.48
10,CC1=Nc2c(c(=O)[nH]n2C2CCOCC2)C(c2cccc(Br)c2)S1 (stereo unspecified),0.0871
11,COc1ccc2c(c1)CCN(CCC(=O)NC1CCCCC1)CC2,-0.993
12,Cc1ccn(-c2ccccc2NCc2ccccn2)n1,0.661
13,CC(OCC1CC1)C(=O)N1CCCN(Cc2nccn2C)CC1 (stereo unspecified),7.9
14,CCn1ccnc1CN1CCCN(C(=O)c2sccc2C#N)CC1,1.71
15,CNC(=O)CC1CCN(Cc2nc(-c3cccc(Cl)c3)oc2C)CC1,4.32
16,Cc1cccc(CN(C)Cc2nc3c(cnn3C)c(=O)[nH]2)c1,3.62
17,Cc1noc(C)c1C(=O)NCC(C)N(C)C (stereo unspecified),1.84
18,CS(=O)(=O)NCc1nnc2n1CCN(Cc1cccs1)C2,-4.17
19,O=C(C1CCOC1)N1CC[C@@H](O)[C@@H]1Cc1ccccc1 (stereo partly specified),-2.71
20,O=C(CCNc1ncccn1)NCCOc1ccc2c(c1)CCC2,1.63
21,COc1ccc2c(c1)OCC(CNC(=O)c1ccc(=O)n(C)c1)C2 (stereo unspecified),-0.474
